The source of these data is PubChem BioAssay (NCI).

Holding throughout (assay): NCI-60 one-dose screen, 48 h (100 = growth as untreated, 0 = no growth, -100 = all killed)
Holding throughout (settings): 10 µM

The test system of test [1] is DU-145 prostate.
Test [2] relates to K-562 leukemia.
The test system of test [3] is MALME-3M melanoma.
Test [4] concerns MDA-MB-231 breast.
Test [5] has as its system RXF 393 renal.
For test [6], the system named is SF-268 CNS.
The test system of test [7] is SF-295 CNS.
The subject of test [8] is SF-539 CNS.
The test system of test [9] is UACC-257 melanoma.
For test [10], the system named is M14 melanoma.

Several values for one entry are separate records, joined by “and”; a condition that tells them apart may be missing. Equal entries are not always repeated. This is part of a sample that, as a whole, favours compounds with a hit. Of some 83,000 tested, about 20% had one in any assay.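 Results are percent growth after 48 hours of single-concentration exposure. 100 means growth as in untreated cells, lower positive values show inhibition; negative values down to -100 show cell death.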 Activity calls are given as the source filed them. How the source made its calls: active means growth percent below 10; inactive means the rest.

With `COc1cc([N+](=O)[O-])c2ncccc2c1[N+](=O)[O-]`, the growth in [1] is 98.4% (inactive); in test [2], 29.4% (inactive); in [3], 114% (inactive); in test [4], 78.2% (inactive); in test [5], 59.4% (inactive); in test [6], 52.6% (inactive). Moreover, the growth is 94.3% (inactive) in [7], 13% (inactive) in test [8], 50.4% (inactive) in test [9] and 65.8% (inactive) in test [10].

In the case of `C=NCC#N`, the growth in test [1] is 109% (inactive); in test [2], 91.2% (inactive) and 107% (inactive); in test [3], 95.6% (inactive) and 111% (inactive); in test [4] it was 100% (inactive) and 112% (inactive); in test [5], 111% (inactive) and 101% (inactive); in test [6], 103% (inactive) and 102% (inactive). Further, the growth in [7] was 98.3% (inactive) and 124% (inactive); in test [8], 88.4% (inactive) and 99.3% (inactive); in test [9] it was 114% (inactive) and 103% (inactive); in test [10], 94.2% (inactive).

Turning to `N#CCc1ccccc1`, the growth in test [1] is 113% (inactive); in test [2], 98.3% (inactive); in test [3], 111% (inactive); in test [4] it was 98.4% (inactive); in test [5], 111% (inactive); in test [6], 93.4% (inactive). Further, the growth in test [7] was 104% (inactive); in test [8], 96.5% (inactive); in test [9] it was 103% (inactive); in test [10], 98.5% (inactive).

Consider `COc1ccc(/C=C\[N+](=O)[O-])cc1OC`, for which the growth in [1] was 60.5% (inactive) and 59.3% (inactive); in [2], 69.7% (inactive) and 27.5% (inactive); in [3], 155% (inactive) and 105% (inactive); in test [4], 91.4% (inactive) and 68.9% (inactive); in test [5], 4.99% (active) and -51.1% (active); in test [6], 73.8% (inactive) and 70.3% (inactive). For the same molecule, the growth is 60.6% (inactive) and 85.3% (inactive) in [7]; 88.1% (inactive) and 59.3% (inactive) in test [8]; 33.8% (inactive) and 73% (inactive) in test [9]; 75.6% (inactive) and 42.5% (inactive) in [10].

For `CC(C)C1(NC(=O)C2CC3c4cccc5[nH]cc(c45)CC3N(C)C2)OC2(O)C3CCCN3C(=O)C(Cc3ccccc3)N2C1=O` (centres undefined), the growth in test [1] is 104% (inactive); in test [2], 69.8% (inactive); in test [3], 98.8% (inactive); in [4] it was 86.9% (inactive); in test [5], 96.6% (inactive); in [6], 93.1% (inactive). In addition, the growth in [7] was 106% (inactive); in [8], 98.8% (inactive); in test [9], 93.7% (inactive); in test [10], 103% (inactive).

As to `[O-][n+]1ccccc1S`, the growth is 32.3% (inactive) in test [1]; 31.2% (inactive) in test [2]; 110% (inactive) in test [3]; 58.7% (inactive) in test [4]; 46.9% (inactive) in [5]; 70.7% (inactive) in test [6]. The growth is 44.4% (inactive) in [7], 67.6% (inactive) in test [8] and 23.9% (inactive) in [9].

`Cc1cc([N+](=O)[O-])c2ccccc2[n+]1[O-]`: the growth in [1] was -35.9% (active) and -37% (active); in test [2] it was 1.04% (active) and -22.1% (active); in [3], -20.8% (active) and -41% (active); in test [4], -17.4% (active) and -36.7% (active); in test [5] it was -51.4% (active) and -66.4% (active); in test [6], -12.7% (active) and -10.4% (active). In addition, the growth is -21% (active) and -59% (active) in [7]; -49.2% (active) and -61.6% (active) in test [8]; 8.15% (active) and -28% (active) in test [9]; -80.7% (active) and -70.6% (active) in test [10].

Regarding `COC(=O)C1C(O)C(C)C(O)C(C)/C=C\C=C(C)C(=O)Nc2c(C)c(OC(C)=O)c3c(c2O)C(=O)C(C)=C2OCOC(=C23)C(C)=CC(C)(O)C(O)C(C)C1O` (centres undefined), the growth is 92.2% (inactive) in [1]; 106% (inactive) in test [2]; 97.9% (inactive) in test [3]; 88.6% (inactive) in test [4]; 98.6% (inactive) in [5]; 92.2% (inactive) in test [6]. For the same molecule, the growth in test [7] was 103% (inactive); in [8], 100% (inactive); in test [9] it was 93.1% (inactive); in test [10] it was 118% (inactive).

Turning to `CC[C@@H](C)[C@@H]1NC(=O)C(NC(=O)C(CC(C)C)N(C)C(=O)C2CCCN2C(=O)C(C)O)C(C)OC(=O)C(Cc2ccc(OC)cc2)N(C)C(=O)C2CCCN2C(=O)C(CC(C)C)NC(=O)C(C)C(=O)C(C(C)C)OC(=O)C[C@H]1O` (some centres undefined), the growth in test [1] is -40.7% (active); in [2], -27% (active); in test [3], -87.2% (active); in test [4], -55.6% (active); in test [5] it was -66.2% (active); in test [6], -49.4% (active). The growth in [7] is -31% (active); in [8] it was -70.1% (active); in test [9], -50.8% (active); in test [10], -80.1% (active).

Consider `O=C(CCl)Nc1ccc(Cl)cc1`, for which the growth in [1] was 76.1% (inactive); in [2], 19.4% (inactive); in [3], 28% (inactive); in test [4], 46.7% (inactive); in test [5], 35.2% (inactive); in test [6], 41.9% (inactive). In addition, the growth in [7] is 68.8% (inactive); in test [8], 105% (inactive); in [9], 69.9% (inactive); in [10] it was 47.1% (inactive).

For the molecule `O=c1[nH]c2ccccc2n1C1CCN(CCCC(c2ccc(F)cc2)c2ccc(F)cc2)CC1`, the growth in test [1] is 56.7% (inactive) and 53.3% (inactive); in test [2] it was -62.4% (active) and -55.3% (active); in test [3], -8.01% (active) and -56.3% (active); in [4] it was 40% (inactive) and 45.2% (inactive); in [5], 52.9% (inactive) and -40.4% (active); in test [6], 23.6% (inactive) and 70.8% (inactive). Moreover, the growth in test [7] was 6.63% (active) and 25.3% (inactive); in test [8] it was 77.3% (inactive) and -66.9% (active); in test [9], -27.7% (active) and 24.7% (inactive); in test [10] it was 14.9% (inactive).
